Experimental data from PubChem BioAssay (EPA / NIEHS).
Where “and” joins values, the source holds several entries; their conditions need not be identical. Equal entries are not always repeated. Calls of active or inactive are those of the source. The calls were made as follows: active = hit-call score of the fitted dose curve at least 0.9, where 1 is the maximum; inactive = score below 0.9.

Test: CEETOX_H295R_PROG: CeeTox H295R High-throughput Steroidogenesis Assay for Progesterone (PROG) (AID 2283442);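 as to AC50: human H295R adrenal cells primed with 10 µM forskolin before dosing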
Settings: actives raise or lower the signal
Procedure: CEETOX_H295R is a cell-based, multiplexed-readout assay that uses H295R, a human adrenal gland cell line, with measurements taken at 48 hours after chemical dosing in a 96-well plate.CEETOX_H295R_PROG is one of 23 assay component(s) measured or calculated from the CEETOX_H295R assay. It is designed to make measurements of hormone induction, a form of inducible reporter, as detected with absorbance signals by HPLC-MS-MS technology.Data from the assay component CEETOX_H295R_PROG was analyzed into 1 assay endpoint. This assay endpoint, CEETOX_H295R_PROG, was analyzed with bidirectional fitting relative to DMSO as the negative control and baseline of activity. Using a type of inducible reporter, gain or loss-of-signal activity using HPLC-MS-MS was used to understand synthesis of Progesterone in H295R cell line at 48hr of chemical exposure. To generalize the intended target to other relatable targets, this assay endpoint is annotated to the steroid hormone intended target family, where the subfamily is progestagens.
Cell culture and media preparation procedures were conducted in accordance with OECD Test No. 456 guidelines, with minor modifications. H295R cells (ATCC CRL-2128) were expanded for 5 passages and frozen in batches in liquid nitrogen. Prior to the steroidogenesis assay, H295R cells were thawed and passed at least 4 times. The maximum passage was 10. Cells were maintained in a 1:1 mixture of DMEM/F12 supplemented with 5ml/L ITS+ Premix (BD Bioscience) and 12.5 ml/L Nu-Serum (BD Bioscience). After seeding cells into 96-well plates at 50-60% confluency, cells were allowed to adhere overnight. Prior to chemical testing, culture medium was replaced with 175 uL medium containing 10 uM forskolin to stimulate steroidogenesis for 48 hours. Following prestimulation, forskolin medium was replaced with medium containing test chemical solubilized in DMSO (ensuring a final concentration of 0.1% DMSO). Test chemicals were incubated for 48 hours, then the medium was removed and split into 2 vials containing approximately 75uL each, and stored at -80 C prior to hormone analysis. For steroid quantification, media samples were shipped to OpAns, LLC (Durham, NC) on dry ice, and samples were thawed to room temperature prior to liquid-liquid extraction. Steroid hormones were extracted from media samples using methyl tertbutyl ether (MTBE). An extra derivatization with dansyl chloride was included for estrogen (estrone and estradiol) detection only. Steroid hormones were separated by HPLC, eluted using a reverse phase C18 gradient with electrospray positive ionization, followed by quantification by tandem mass spectrometry (MS/MS). Data were acquired on a MassHunter Workstation Acquisition version B03.01 (Agilent Technologies, Inc.) and processed using MassHunter Quantitative Analysis for QQQ. Accuracy was determined for each hormone analyte from 3 standards to determine upper and lower limits of quantification (ULOQ and LLOQ, respectively) using a 7-point standard curve. Precision and accuracy of the extraction and quantification methods were calculated as the percent relative standard deviation (%RSD) of the spiked standards and percent spiked standard recovered, respectively. The goal was to achieve 100% accuracy (i.e., recover all spiked-in standard at quantification with minimal loss during run time) and good precision (i.e., have %RSD <15% to ensure reproducibility). Test medium was removed following chemical exposure, and cell viability was evaluated in the same wells by MTT. MTT procedures were as follows: after removal of test medium, 500 uL of 0.5 mg/ml of 3-[4,5-dimethylthiazol-2-y]2,5-diphenyltetrazoliumbromide solution was added to the cells. Following a 4-hour incubation at 37 C and 5% CO2 to allow formazan-crystal formation, the MTT solution was removed and blue formazan salt crystals were solubilized using 500uL anhydrous isopropanol with shaking for 20 minutes. Absorbance was read at 570 and 650nm using a Packard Fusion microplate reader. […]

Structure (SMILES) | outcome | AC50
c1ccc(OP(Oc2ccccc2)Oc2ccccc2)cc1 | inactive | 
CCOP(=S)(OCC)SCn1nnc2ccccc2c1=O |  | 8.4 µM (active)
CCCCOCCOP(=O)(OCCOCCCC)OCCOCCCC | inactive | 
CCC(C)(C)c1ccc(O)cc1 | inactive | 
Nc1ccc(Cl)cc1 |  | 16.5 µM (active)
O=P(Oc1ccccc1)(Oc1ccccc1)Oc1ccccc1 |  | 1.37 µM (active)
N#Cc1c(-c2ccc(Cl)cc2)[nH]c(C(F)(F)F)c1Br | inactive | 
Oc1ccc(I)cc1 |  | 17 µM (active)
ClC(Cl)=C(c1ccc(Cl)cc1)c1ccccc1Cl | inactive | 
Nc1ccc([N+](=O)[O-])cc1Cl | inactive | 
O=S1(=O)OCC2C(CO1)C1(Cl)C(Cl)=C(Cl)C2(Cl)C1(Cl)Cl (stereo unspecified) |  | 1.03 µM (active)
CC(=O)c1ccc(-c2ccccc2)cc1 | inactive | 
CCCCc1ccc(O)cc1 | inactive | 
O=S(=O)(c1ccc(O)cc1)c1ccc(O)cc1 |  | 1.32 µM (active)
CCOP(=S)(Oc1ccc([N+](=O)[O-])cc1)c1ccccc1 (stereo unspecified) |  | 0.786 µM (active)
CCOP(=S)(NC(C)C)Oc1ccccc1C(=O)OC(C)C (stereo unspecified) |  | 6.65 µM (active)
CO/N=C(/C(=O)OC)c1ccccc1COc1ccccc1C |  | 4.24 µM (active)
Nc1ccc2ccccc2c1 |  | 13.8 µM (active)
CCNc1nc(Cl)nc(NC(C)(C)C)n1 | inactive | 
c1ccc2c(c1)Nc1ccccc1S2 |  | 2.23 µM (active) and 2.16 µM (active) and 12.2 µM (active)
Cc1ccc(O)cc1C | inactive | 
Cc1cccc(N)c1 | inactive | 
CC(C)(C)c1ccc(O)cc1 | inactive | 
CC(C)Nc1ccc(Nc2ccccc2)cc1 | inactive | 
COP(N)(=S)OC | inactive | 
Nc1cc2c3c(c1)C(c1ccccc1)=N[C@@H](NC(=O)c1cccnc1)C(=O)N3CC2 |  | 3.44 µM (active)
